From PubChem BioAssay AID588352 (The Scripps Research Institute Molecular Screening Center, 2011)
In all, about 360,000 compounds went through this assay and about 620 (0.17%) were called active. The sample holds actives, similar compounds and a random draw of the others, so the mix is not that of the screen.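 How the source made its calls: active means inhibition above a per-campaign cutoff, the mean of all compounds plus 3 SD (cut at about 60% in these data); inactive means the rest.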

The compounds below were run against Nuclear receptor coactivator 3 (Homo sapiens) (UniProt Q9Y6Q9) (assay: SRC3 coactivator transcriptional activity inhibitors, primary screen, cell-based, luminescence (AID 588352;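 further: 0% = DMSO-treated cells and 100% = gossypol-treated cells at 36 µM; higher means less SRC3-driven luciferase light from the GAL4 reporter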)). Settings: HEK293 GAL4-SRC3 luciferase reporter, at 3.6 µM, hits give high values.
Nuclear receptor coactivator 3 (Homo sapiens), sequence (Q9Y6Q9 whole entry, looked up, the tested form may be a part): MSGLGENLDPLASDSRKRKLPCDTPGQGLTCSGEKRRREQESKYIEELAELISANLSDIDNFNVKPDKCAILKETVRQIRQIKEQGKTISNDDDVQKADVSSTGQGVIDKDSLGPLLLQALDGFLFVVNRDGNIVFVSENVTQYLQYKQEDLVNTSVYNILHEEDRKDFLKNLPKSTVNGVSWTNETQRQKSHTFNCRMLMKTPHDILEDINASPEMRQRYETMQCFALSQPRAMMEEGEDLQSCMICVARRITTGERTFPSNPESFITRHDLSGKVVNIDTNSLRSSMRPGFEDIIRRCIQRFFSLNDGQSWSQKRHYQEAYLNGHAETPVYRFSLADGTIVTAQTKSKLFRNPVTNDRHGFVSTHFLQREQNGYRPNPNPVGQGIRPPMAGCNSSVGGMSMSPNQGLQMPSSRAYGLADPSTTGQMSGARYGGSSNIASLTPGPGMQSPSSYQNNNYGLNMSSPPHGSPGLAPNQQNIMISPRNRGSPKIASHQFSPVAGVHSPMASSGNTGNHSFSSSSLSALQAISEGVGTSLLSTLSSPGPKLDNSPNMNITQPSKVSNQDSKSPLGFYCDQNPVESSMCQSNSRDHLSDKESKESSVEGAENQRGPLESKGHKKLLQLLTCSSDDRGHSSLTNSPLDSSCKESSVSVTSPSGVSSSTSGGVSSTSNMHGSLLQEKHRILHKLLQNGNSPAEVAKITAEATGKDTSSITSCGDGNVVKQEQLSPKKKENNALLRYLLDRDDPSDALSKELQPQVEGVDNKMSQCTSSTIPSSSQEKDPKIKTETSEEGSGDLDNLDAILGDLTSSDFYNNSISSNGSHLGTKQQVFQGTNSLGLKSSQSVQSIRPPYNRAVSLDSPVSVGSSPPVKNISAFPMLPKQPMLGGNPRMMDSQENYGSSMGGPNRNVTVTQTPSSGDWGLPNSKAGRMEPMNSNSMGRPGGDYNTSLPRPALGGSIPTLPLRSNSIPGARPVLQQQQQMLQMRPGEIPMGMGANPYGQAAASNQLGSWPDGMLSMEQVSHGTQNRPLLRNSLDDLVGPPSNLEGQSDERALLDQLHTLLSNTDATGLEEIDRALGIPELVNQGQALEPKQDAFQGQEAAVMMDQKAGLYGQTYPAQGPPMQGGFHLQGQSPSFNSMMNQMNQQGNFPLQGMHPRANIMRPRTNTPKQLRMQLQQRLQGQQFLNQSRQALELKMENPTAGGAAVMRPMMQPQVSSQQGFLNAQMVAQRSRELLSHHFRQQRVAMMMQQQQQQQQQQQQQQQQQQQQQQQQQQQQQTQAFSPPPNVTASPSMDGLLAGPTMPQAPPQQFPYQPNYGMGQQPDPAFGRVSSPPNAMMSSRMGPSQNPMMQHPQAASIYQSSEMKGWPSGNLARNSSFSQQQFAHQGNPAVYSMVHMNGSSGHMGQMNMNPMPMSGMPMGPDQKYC

SMILES	inhibition
CCCCCN(C(=O)NC(=O)Nc1cccc(C)c1C)S(C)(=O)=O	-2.15% (inactive)
CC(=O)NN=C(C)c1ccc(NC(=O)C2CC2)cc1	0.05% (inactive)
Cn1sc(=O)c2cc(S(=O)(=O)NC3CC3)ccc21	3.57% (inactive)
CCN1/C(=C\c2ccc3ccccc3[n+]2CC)Sc2cc(C)ccc21	64.7% (active)
COc1ccccc1NS(=O)(=O)c1ccc(C)c(C(=O)NNC(=O)c2csc(N3CCOCC3)n2)c1	-18.4% (inactive)
Cc1ccccc1/C=C\c1nc(O)c([N+](=O)[O-])c(=O)[nH]1	2.28% (inactive)
O=C(NN=Cc1ccccc1O)NN=Cc1ccccc1O	64.5% (active)
Cc1cccc2cc(CN(C(=O)c3cccs3)c3ccccc3)c(=O)[nH]c12	15.8% (inactive)
O=S(=O)(Nc1n[nH]c(C(F)(F)F)n1)c1ccccc1	6.01% (inactive)
O=C(CN1CCN(c2ncccn2)CC1)Nc1ccccc1C(F)(F)F	17.7% (inactive)
COc1ccccc1Cn1c(C)nnc1-c1cnn(C)c1N	19.6% (inactive)
COc1cc(NC(=O)C2=C(C)OCCS2)c(Cl)cc1C(=O)NCCCN1CCCC(C)C1 (centres undefined)	-22.7% (inactive)
Cc1ccsc1C(=O)OCC(=O)c1cc(C)n(CC2CCCO2)c1C (centres undefined)	80.6% (active)
Cc1ccc(C(=O)NNC(=O)OC(C)(C)C)c(Cl)c1	-22.3% (inactive)
Cn1c(CC(=O)Nc2ccc(F)cc2)nnc1SCC(=O)NC1CCCCC1	-3.83% (inactive)
COc1cccc2c(C)c(C(=O)O)[nH]c12	4.08% (inactive)
O=S(=O)(c1cccc(-c2cn3ccccc3n2)c1)N1CCCC1	11.7% (inactive)
Nc1nc(SCC(=O)NNc2c(Cl)cc(Cl)cc2Cl)n[nH]1	18% (inactive)
COc1ccc(Cl)cc1NC(=O)C(C)N1CCc2ccccc21 (centres undefined)	-3.25% (inactive)
CN(CC(=O)Nc1ccc(C(N)=O)cc1)S(=O)(=O)c1ccc2c(c1)OCCO2	-5.47% (inactive)
CNS(=O)(=O)c1ccc(N2CCCC2=O)c([N+](=O)[O-])c1	0.16% (inactive)
Cc1cc(S(=O)(=O)NC2CCCC2)ccc1-n1cnnn1	2.04% (inactive)
CC(C)CC[n+]1ccn(C2=C([O-])c3ccccc3C(=O)/C2=N\S(=O)(=O)c2ccccc2)c1	-4.74% (inactive)
COc1ccc(C(CNC(=O)c2cccc(S(=O)(=O)Nc3ccc(Br)cc3)c2)N(C)C)cc1 (centres undefined)	1.78% (inactive)
Cc1ccc(/C=N/NC(=O)C2=NNC(c3ccccc3)(c3ccccc3)C2)c(O)c1	65% (active)

SMILES	inhibition
CN(C)c1ccc(NC(=O)c2ccncc2)c2ccccc12	1.55% (inactive)
Cc1c(NC(=O)COC(=O)/C=C/c2cccc(F)c2)c(=O)n(-c2ccccc2)n1C	-6.79% (inactive)
Cc1cccc(N2CCN(C(=O)COCc3cc(-c4ccc5c(c4)OCO5)on3)CC2)c1C	-10.1% (inactive)
Cc1cccc(Cn2cnc3c(N)c(C)c(C)cc32)c1	8.42% (inactive)
Cc1cccc(-n2c(Cc3cc(=O)[nH]c(=O)[nH]3)nnc2SC(C)C)c1	1.68% (inactive)
CC(CO)N1CCS(=O)(=O)CC1 (centres undefined)	19.6% (inactive)
FC(F)(F)c1cc(C(F)(F)F)c2ccc(N3CCN(c4ccccc4)CC3)nc2n1	1.84% (inactive)
COc1cc(NC(=S)NNC(=O)CC(C)C)c(OC)cc1Cl	17.8% (inactive)
CC(C)[C@@H](C(=O)OCC(=O)c1ccc2c(c1)NC(=O)CO2)N1C(=O)c2ccccc2C1=O	-6.83% (inactive)
CC(C)(C)c1nc2ccccc2c(=O)n1N1C(=O)c2ccccc2C1=O	2.66% (inactive)
O=C(Cc1ccc(S(=O)(=O)N2CCOCC2)s1)Nc1ccc(Br)c(C(F)(F)F)c1	4.75% (inactive)
Cc1nn(CC(=O)NC2CCCCC2)c(=O)c2cccn12	-10.9% (inactive)
COc1ccc(OCCCCN2CCC(C)CC2)cc1	-47.3% (inactive)
COc1ccc(C(=O)N/N=C2\CCS(=O)(=O)c3ccc(F)cc32)cc1OC	5.88% (inactive)
O=C1c2ccncc2C(=O)N1C1CCCCC1	-19.6% (inactive)
CC(C)(C)OC(=O)NCCCCCNC(=O)c1nc[nH]c1C(=O)NCc1ccccc1	-1.92% (inactive)
CCc1ccc(Oc2nc([N+](=O)[O-])nn2C)cc1	12.1% (inactive)
COc1cccc(Nc2nnc(SCC(=O)N3CC(C)OC(C)C3)s2)c1 (centres undefined)	-8.99% (inactive)
O=C(NCCCCCCCCCNC(=O)C(F)(F)F)C(F)(F)F	-9.12% (inactive)
CCN(Cc1ccccc1)C(=O)CN1C(=S)NC(C)(C)CC1C (centres undefined)	-5.54% (inactive)
Cc1occc1-c1nnc(SCC(=O)NC2CCCCC2)o1	15.9% (inactive)
O=C(Nc1ccon1)c1nc[nH]c1C(=O)NCc1ccccc1	63% (active)
COc1ccc(-c2nc(N)ncc2-c2ccc(Cl)cc2)c(O)c1	1.54% (inactive)
CC(NC(=O)CCCC1CCCCC1)c1ccc(S(N)(=O)=O)cc1 (centres undefined)	4.7% (inactive)
CN(C(=O)Nc1ccc(Cl)cc1)n1cnc2ccccc2c1=O	-6.25% (inactive)

SMILES	inhibition
CCOC1=C2[C@@H](CN(S(=O)(=O)c3ccc(C)cc3)[C@H]2c2ccccc2F)[C@H]2C(=O)N(Cc3ccccc3)C(=O)[C@H]2C1	2.22% (inactive)
CC1CCCC(C)N1C(=O)COC(=O)COc1ccccc1C#N (centres undefined)	13.1% (inactive)
O=C(O)C1CCN(C(=O)OCc2ccccc2)CC1	-70.7% (inactive)
COCc1ccc(C(=O)NC2CC(C)(C)Cc3c2cnn3-c2ccc(C)cc2)o1 (centres undefined)	16.3% (inactive)
COc1ccc(OC)c(Cc2cnc3nc(N)nc(N)c3c2C)c1	63.7% (active)
CCC(NC(=O)C1CCCC1)c1ccc(C)cc1 (centres undefined)	-5.79% (inactive)
CC(C)[C@H](NC(=O)N1CC(=O)Nc2ccccc21)C(=O)N[C@@H](Cc1c[nH]c2ccccc12)C(=O)O	11.1% (inactive)
O=S(=O)(Cc1nnnn1-c1ccc(Br)cc1)c1ccc(F)cc1	-7.02% (inactive)
C=CCOc1ccccc1/C=N/NC(=O)Cc1ccccc1	-4.16% (inactive)
O=C(N/N=C/c1ccccc1O)/C(=C/c1ccccc1)CCO	43.6% (inactive)
CC(=O)c1ccc(OC(=O)N2CCOCC2)cc1	-9.63% (inactive)
Cc1[nH]c(=O)c(C(=O)/C=C/c2ccccc2)c2c1CCCC2	64.9% (active)
CCn1c(NC(=O)c2nn(C)cc2Br)nc2ccccc21	9.26% (inactive)
COC(=O)c1ccc(NC(=O)CSc2nc(N)c(NC(=O)c3ccc(Br)o3)c(=O)[nH]2)cc1	11.5% (inactive)
CC(C)OC(=O)c1ccc(NCc2cc(O)ccc2O)cc1Cl	-31.6% (inactive)
Cc1cccc(-[n+]2c(-c3cccc(Br)c3)[nH]c3nc4ccccc4nc32)c1	18.1% (inactive)
FC(F)(F)c1cccc(-c2nc(COc3ccc(Cl)cc3Cl)no2)c1	12.2% (inactive)
COc1cc(NC(=S)N2CCCC(C)C2)cc(OC)c1OC (centres undefined)	8.3% (inactive)
COCCn1cnc2c1c(=O)n(CC(=O)NN)c(=O)n2Cc1ccccc1	1.62% (inactive)
CC1(C)NC(=O)N(CC(=O)Nc2cc(C(F)(F)F)cc(C(F)(F)F)c2)C1=O	22.2% (inactive)
COc1cccc(OC)c1C(=O)OCC(=O)/C(C#N)=C(\C)N	7.58% (inactive)
COC(=O)CN1C(=O)[C@H]2[C@@H](C3CC3)N3C(=O)CN(Cc4ccc(-c5ccccc5)cc4)C(=O)[C@@]3(Cc3ccccc3)[C@H]2C1=O	9.14% (inactive)
CCN(CC)S(=O)(=O)N1CCC(C(=O)NC(C)CCc2ccccc2)CC1 (centres undefined)	15.5% (inactive)
CC1(C(=O)NS(=O)(=O)c2ccc(C#N)cc2)CCN1C(=O)c1ccc(C2CCCCC2)cc1 (centres undefined)	8.43% (inactive)
